High-throughput results deposited in PubChem by Johns Hopkins Ion Channel Center.
Compounds with a hit are over-represented: about 1.6% of the library has one in this group of screens.
KCNQ2 inh – KCNQ2 (rat) channel inhibition; AID 2156; O88943; B-score at 10 µM; CHO-K1 KCNQ2, FluxOR thallium flux, 20 min; hits give low values; 1.1% of 310,000 active;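 active = fluorescence ratio B-score at most minus 3 library SDs, with starting brightness B-score within 2 library SDs, cut at about -5.5 in these data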
Target sequence (O88943 whole entry, looked up): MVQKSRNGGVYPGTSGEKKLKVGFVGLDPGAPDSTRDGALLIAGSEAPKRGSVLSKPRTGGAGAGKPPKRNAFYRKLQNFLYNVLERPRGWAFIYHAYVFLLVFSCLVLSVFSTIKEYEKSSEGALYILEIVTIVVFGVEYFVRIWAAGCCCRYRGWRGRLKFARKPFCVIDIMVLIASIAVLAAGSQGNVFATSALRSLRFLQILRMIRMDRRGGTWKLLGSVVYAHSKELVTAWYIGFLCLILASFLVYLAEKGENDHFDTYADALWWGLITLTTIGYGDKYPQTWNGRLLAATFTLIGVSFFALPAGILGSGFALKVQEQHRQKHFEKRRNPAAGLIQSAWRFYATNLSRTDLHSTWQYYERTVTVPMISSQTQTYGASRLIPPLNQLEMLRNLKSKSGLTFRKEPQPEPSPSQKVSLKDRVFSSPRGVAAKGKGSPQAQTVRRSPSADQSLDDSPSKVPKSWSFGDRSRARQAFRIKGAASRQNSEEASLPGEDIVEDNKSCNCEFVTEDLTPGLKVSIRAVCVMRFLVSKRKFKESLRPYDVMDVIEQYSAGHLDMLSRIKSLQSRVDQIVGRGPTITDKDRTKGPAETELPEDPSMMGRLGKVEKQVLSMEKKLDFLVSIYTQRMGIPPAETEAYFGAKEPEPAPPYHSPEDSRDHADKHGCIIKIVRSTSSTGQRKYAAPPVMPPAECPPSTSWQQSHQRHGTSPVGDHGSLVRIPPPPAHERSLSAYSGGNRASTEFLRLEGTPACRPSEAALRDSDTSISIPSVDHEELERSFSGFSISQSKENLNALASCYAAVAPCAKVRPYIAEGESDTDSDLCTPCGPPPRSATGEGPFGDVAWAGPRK
KCNQ2 pot – KCNQ2 (rat) channel potentiation | O88943 | CHO-K1 KCNQ2, FluxOR thallium flux fluorescence; hits give high values | B-score at 10 µM | 0.54% of 310,000 active;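 active = fluorescence ratio B-score at least 3 SD of library B-scores, with initial fluorescence B-score within 3 of them, cut at about 5.3 in these data; same plate scores as AID 2156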;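 also: B-score of peak minus minimum over baseline fluorescence ratio after K+ and Tl+ stimulus; positive B-score means potentiation of KCNQ2 with more thallium influx and brighter signal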
Each line names hits and unclear results; the compound was inactive in the other large screens.

C/C(=N\NC(=O)COc1ccccc1-c1ccccc1)c1cccnc1	KCNQ2 inh -6.4
CC1(C)C(=S)N(Cc2ccccc2)c2ccccc21	KCNQ2 inh -6.6
O=C(C[n+]1cc(Br)cc2ccccc21)c1ccc(Cl)cc1	KCNQ2 inh -7.5
Cc1nn(C)c(Cl)c1C(=O)NCC(=O)Nc1ccc(C(C)C)cc1	none
COc1ccc(OC)c(-c2cc(C(=O)NC3CCCC3)c3ccccc3n2)c1	KCNQ2 inh -6.1
CC(C)CC(OC(=O)c1ccc(Cl)nc1)C(=O)NC1CCCC1 (stereo not drawn)	none
COc1ccccc1OCC(=O)NCCSCc1ccccc1Cl	KCNQ2 inh -6.2
Cc1oc(-c2ccccc2F)nc1CS(=O)CC(=O)NC1CCCCC1 (stereo not drawn)	none
CC(C)CCOP(=O)(c1ccc(N(C)C)cc1)C(O)c1c(Cl)cccc1Cl (stereo not drawn)	KCNQ2 inh -5.6
Cc1nn(C(=O)c2cccc([N+](=O)[O-])c2)c(C)c1Cl	none (no result: KCNQ2 pot)
O=C(Oc1ccccc1)N1CCN(C(=O)c2ccco2)CC1	none (no result: KCNQ2 pot)
O=C1c2cccc(OCc3ccc(F)cc3)c2CCN1Cc1ccccc1	KCNQ2 inh -6.5
Cn1c(=NC(=O)CCS(=O)(=O)c2ccccc2)sc2cc(F)ccc21	none (no result: KCNQ2 pot)
Cc1ccc2c(c1)-c1c(cnn1CC(=O)O)CO2	none (no result: KCNQ2 pot)
CCCC(=O)Nc1ccc2oc(=O)ccc2c1	none
CC(=O)NC1C(=O)Nc2c1cccc2C(F)(F)F (stereo not drawn)	none
Cc1nc(NCCc2ccccc2)c(C#N)c(C)c1[N+](=O)[O-]	none
CC(OC(=O)CCN=C1NS(=O)(=O)c2ccccc21)C(=O)N(C)C1CCCCC1 (stereo not drawn)	none (no result: KCNQ2 pot)
CC(c1ccco1)N(C(=O)C12CC3(C)CC(C)(CC(C)(C3)C1)C2)c1ccccn1 (stereo not drawn)	KCNQ2 inh -6.27
Cc1c(Cc2ccccc2)c(=O)oc2c(C)c(OC(C)C(=O)N[C@@H](Cc3ccccc3)C(=O)O)ccc12 (stereo partly drawn)	KCNQ2 inh -7.7
C/C(=N\N=C1\NC(=O)C(CC(=O)Nc2ccccc2F)S1)C1CCCCC1 (stereo not drawn)	none
Cc1ccc(O)c(C(CC(=O)NCc2ccco2)c2ccccc2)c1 (stereo not drawn)	KCNQ2 pot 16
CCc1ccc(-c2cc(C)no2)cc1S(=O)(=O)N1CCC(C)CC1	none (no result: KCNQ2 pot)
Cc1ccccc1-c1cnn(-c2cccc([N+](=O)[O-])c2)c1N	none
CCOc1ccccc1C(=O)Nc1ccc(S(=O)(=O)Nc2nccc(C)n2)cc1	none (no result: KCNQ2 pot)
O=C(Cn1cc(S(=O)(=O)N2CCCC2)c(S(=O)(=O)N2CCCC2)c1)NCc1ccco1	none
Cn1nc(C(=O)NC2CCCCC2)c2c1-c1ccccc1SC2	none (no result: KCNQ2 pot)
Cc1onc(-c2c(F)cccc2Cl)c1C(=O)O/N=C(\N)c1ccc([N+](=O)[O-])o1	none (no result: KCNQ2 pot)
COc1cccc(CN2CCN(C(=O)c3cc(-c4cccnc4)nc4ccc(C)cc34)CC2)c1	KCNQ2 inh -7.3
COC(=O)c1cc(=O)n(Cc2ccco2)c(=Nc2ccc(F)cc2)s1	KCNQ2 inh -6
CCN(CC)S(=O)(=O)c1ccc(N2CCCCC2)c(C(=O)Nc2ccccc2N2CCOCC2)c1	KCNQ2 inh -8
Cc1oc(C(C)(C)C)cc1C(=O)N1CCN(C(c2ccccc2)c2ccccc2)CC1	none (no result: KCNQ2 pot)
Cc1ccc(C(=O)Nc2cccc(C(=O)N3CCOCC3)c2)cc1Cl	none
CCC1=NN(C(=O)COc2ccccc2)C(O)(c2ccc(Br)cc2)C1 (stereo not drawn)	KCNQ2 inh -6
COc1ccc(/C=C(\NC(=O)c2ccc(OC)cc2)C(=O)Nc2ccccc2C(=O)O)cc1	none
COc1ccc(C2(C)NC(=O)N(CC(=O)Nc3c(C)n(C)n(-c4ccccc4)c3=O)C2=O)cc1 (stereo not drawn)	none
Oc1cc(Br)ccc1C=Nc1ccc(N2CCCCC2)cc1	KCNQ2 inh -5.8
O=C(CSc1ncnc2scc(-c3ccccc3)c12)N1CCN(c2ccccc2F)CC1	KCNQ2 inh -6.2
CCN(CC)C(=O)CSc1nc(-c2ccc(C)cc2)nc2c1COC(C)(C)C2	KCNQ2 inh -7.4
CC1Sc2ccc(S(=O)(=O)CCC(=O)NC3CCCCC3C)cc2NC1=O (stereo not drawn)	none
COc1ccccc1CCNC(=O)CNC(=O)c1ccc2ccccc2c1	none (no result: KCNQ2 pot)
Cn1c(=O)c2c(nc3n2CC(O)CN3c2ccc(O)cc2)n(C)c1=O (stereo not drawn)	none
CCOC(=O)C1=C(COC(=O)C(CC)Oc2ccccc2)NC(=O)NC1C (stereo not drawn)	none
COc1ccccc1C(=O)NC(=Nc1nc2ccccc2o1)NC(=O)c1ccccc1OC	KCNQ2 inh -14
O=C(/C=C/c1ccccc1)c1ccc2c(c1)OCO2	none (no result: KCNQ2 pot)
O=C(O)c1cccc(S(=O)(=O)Nc2ccccc2-c2ccccc2)c1	none
CSCCC(NS(=O)(=O)c1ccccc1F)C(=O)OCc1ccccc1Cl (stereo not drawn)	KCNQ2 inh -6.2
COc1ccc(Cn2c(=O)[nH]c3cc(C(=O)N4CCN(Cc5ccccc5)CC4)ccc3c2=O)cc1	none (no result: KCNQ2 pot)
Cc1cccnc1NC(=O)CNC(=O)C12CC3CC(CC(C3)C1)C2	none (no result: KCNQ2 pot)
Cc1nnc(-c2ccccc2)nc1N(C)C	none
Cc1c(Cl)cccc1NC(=O)C1Cc2ccccc2CN1C(=O)c1ccccc1 (stereo not drawn)	KCNQ2 inh -7.9
CC(=O)N(CCC1(c2ccc(C)cc2)CCOC(C(C)C)C1)Cc1ccco1 (stereo not drawn)	KCNQ2 inh -6.01
O=C(OCC(=O)C12CC3CC(CC(C3)C1)C2)c1cnccn1	none (no result: KCNQ2 pot)
CC(C)CC(=O)Nc1nnc(S(=O)(=O)Nc2ccccc2)s1	none (no result: KCNQ2 pot)
CC(=O)N(C)c1ccc(NC(=S)NCC(C)C)cc1	none
Cc1cccc2sc(NNC(=O)c3cc(=O)c4ccccc4o3)nc12	none
Cc1nc2c(C(=O)NCc3ccccc3Cl)c[nH]n2c(=O)c1Cl	none (no result: KCNQ2 pot)
CCOC(=O)C1=C(C)NC(C)=C(C(=O)OC)C1c1cccc(Cl)c1Cl (stereo not drawn)	KCNQ2 inh -7.5
Cc1ccc(C(=O)Nc2cccc(C(F)(F)F)c2)cc1NC(=O)c1csc(-c2ccncc2)n1	none (no result: KCNQ2 pot)
CN(C)S(=O)(=O)c1cc(C(=O)OCCn2cnc3c2c(=O)n(C)c(=O)n3C)ccc1Cl	none (no result: KCNQ2 pot)
CC(C)(C)NC(=O)C(=O)NNC(=O)c1ccc(C(C)(C)C)cc1	KCNQ2 pot 12
Cc1cc(C)c2nc(-c3cccnc3)cc(C(=O)NC(C)c3cnn(C)c3C)c2c1 (stereo not drawn)	KCNQ2 inh -8
COc1cc(/C=C/C(=O)OCC(=O)NCC2CCCO2)ccc1OCC#N (stereo not drawn)	none (no result: KCNQ2 pot)
COc1ccc(OCc2cc(C(=O)N3CCOCC3)no2)c(Cl)c1	none (no result: KCNQ2 pot)
COc1ccc(C2/C(=C(\O)c3ccc4c(c3)CC(C)O4)C(=O)C(=O)N2Cc2cccnc2)c(OC)c1 (stereo not drawn)	none (no result: KCNQ2 pot)
COc1cccc(C2=Nn3c(nnc3-c3ccccc3O)SC2)c1	none (no result: KCNQ2 pot)
CCOc1ccc(CCNC(=O)Cn2nc(C)c3c(C)n(-c4ccccc4)nc3c2=O)cc1OCC	none
Cc1nc2ccccc2nc1N1CCC(C)CC1	none
CCCN(CCC)c1nc(C#N)nc(N(CCC)CCC)n1	KCNQ2 inh -7.9
COC(=O)c1sc(NC(=S)NC(=O)c2ccc(F)cc2)nc1C	none
COP(=O)(OC)c1nc(-c2cccc3ccccc23)oc1N1CCCCC1	none (no result: KCNQ2 pot)
O=[N+]([O-])c1cc(-c2nc3nc4ccccc4nc3n2CCc2ccccc2)cc([N+](=O)[O-])c1	none (no result: KCNQ2 pot)
Cc1cc(C)n(-c2nc3ccccc3nc2N2CCC(C)CC2)n1	KCNQ2 inh -6.8
COc1cccc(C(=O)Nc2ccc(NC(C)=O)cc2)c1	none (no result: KCNQ2 pot)
COc1ccccc1-c1ocnc1C(=O)N1CCN(S(=O)(=O)c2ccc(NC(C)=O)cc2)CC1	none
COc1ccc(-c2nc(CS(=O)CC(=O)NCc3ccc(F)cc3)c(C)o2)cc1 (stereo not drawn)	none (no result: KCNQ2 pot)
C/C(CCC(=O)O)=N/Nc1ccc([N+](=O)[O-])cc1[N+](=O)[O-]	none
CCc1ccc(NC(=O)Cn2cccc2)cc1	none (no result: KCNQ2 pot)
Cc1[nH]c(C)c(S(=O)(=O)N2CCCCC2C)c1C(=O)N1CCCC1 (stereo not drawn)	none (no result: KCNQ2 pot)
